Measurements: PubChem BioAssay AID1159580 (chemical genetic matrix, 2015)
In all, about 5,500 compounds went through this assay and about 2,000 (36%) were called active. Roughly 18% stayed inconclusive and do not appear here. Cut-off read from the data, not from the text of the source: active = normalized growth mostly below about 0.91 (no sharp cut-off); inconclusive = no clear call, values can overlap the other calls; inactive = mostly above about 0.92. Some of the results follow.

Test: chemical genetic growth profiling, strain panel (AID 1159580);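 note: tested at 20 µM; growth read once vehicle control cultures reached saturation at 30 °C; 1 = growth at the plate median or of vehicle wells; lower values mean less growth of the strain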
Conditions: S. cerevisiae deletion strains, growth OD

Measured: normalized growth

CC(=O)/C(=C\c1ccccc1)CC(=O)O
inactive: locus YAL021C, strain ccr4, active compounds read low 1 | locus YAL026C, strain drs2, active compounds read low 0.995 | locus YAL030W, strain snc1, active compounds read low 1 | locus YBL061C, strain skt5, active compounds read low 1 | locus YBR009C, strain hhf1, active compounds read low 0.986 | locus YBR023C, strain chs3, active compounds read low 1 | locus YBR171W, strain sec66, active compounds read low 0.992 | locus YBR231C, strain swc5, active compounds read low 0.982 | locus YBR279W, strain paf1, active compounds read low 0.999 | locus YCL011C, strain gbp2, active compounds read low 0.988 | locus YCL016C, strain dcc1, active compounds read low 0.991 | locus YCL061C, strain MRC1, active compounds read low 0.994 | locus YCL069W, strain vba3, active compounds read low 0.997 | locus YCR088W, strain abp1, active compounds read low 0.998 | locus YDL005C, strain med2, active compounds read low 0.998 | locus YDL040C, strain nat1, active compounds read low 0.985 | locus YDR001C, strain nth1, active compounds read low 0.992 | locus YDR069C, strain doa4, active compounds read low 0.982 | locus YDR137W, strain rgp1, active compounds read low 1.01 | locus YDR159W, strain sac3, active compounds read low 0.97 | locus YDR195W, strain ref2 0.948 | locus YDR297W, strain sur2, active compounds read low 0.994 | locus YDR334W, strain swr1, active compounds read low 0.996 | locus YDR335W, strain msn5, active compounds read low 0.996 | locus YDR392W, strain spt3, active compounds read low 0.775 | locus YEL003W, strain gim4, active compounds read low 0.992 | locus YEL037C, strain rad23, active compounds read low 0.997 | locus YEL061C, strain CIN8 (second series), active compounds read low 0.989 | locus YER015W, strain faa2, active compounds read low 0.996 | locus YER016W, strain bim1, active compounds read low 0.993 | locus YER111C, strain swi4, active compounds read low 0.992 | locus YER155C, strain BEM2 (second series), active compounds read low 0.923 | locus YFR010W, strain ubp6, active compounds read low 0.994 | locus YGL167C, strain pmr1, active compounds read low 0.993 | locus YGL173C, strain kem1, active compounds read low 0.991 | locus YGL227W, strain vid30, active compounds read low 0.991 | locus YGL240W, strain doc1, active compounds read low 0.978 | locus YGL253W, strain hxk2, active compounds read low 0.984 | locus YHR013C, strain ard1, active compounds read low 0.956 | locus YHR027C, strain rpn1, active compounds read low 0.996 | locus YHR030C, strain SLT2, active compounds read low 0.976 | locus YHR079C, strain IRE1, active compounds read low 0.954 | locus YHR142W, strain chs7, active compounds read low 1.01 | locus YJL092W, strain hpr5, active compounds read low 0.991 | locus YJL095W, strain BCK1 (second series), active compounds read low 0.992 | locus YJL095W, strain BCK1, active compounds read low 0.967 | locus YJL115W, strain asf1, active compounds read low 0.993 | locus YJL129C, strain trk1, active compounds read low 0.984 | locus YJL154C, strain vps35, active compounds read low 1 | locus YJL164C, strain tpk1, active compounds read low 1 | locus YJL166W, strain qcr8, active compounds read low 0.976 | locus YJL187C, strain SWE1, active compounds read low 0.997 | locus YJR066W, strain TOR1, active compounds read low 0.899 | locus YKL160W, strain elf1, active compounds read low 1.01 | locus YKR026C, strain gcn3, active compounds read low 0.986 | locus YKR091W, strain srl3, active compounds read low 0.999 | locus YLL001W, strain dnm1, active compounds read low 0.98 | locus YLL026W, active compounds read low 0.991 | locus YLL041C, strain sdh2, active compounds read low 1 | locus YLR027C, strain aat2, active compounds read low 0.997 | locus YLR113W, strain HOG1, active compounds read low 0.972 | locus YLR221C, strain rsa3, active compounds read low 1 | locus YLR258W, strain gsy2, active compounds read low 0.992 | locus YLR262C, strain YPT6 (second series), active compounds read low 1.02 | locus YLR320W, strain mms22, active compounds read low 0.971 | locus YLR342W, strain FKS1, active compounds read low 0.993 | locus YLR357W, strain rsc2, active compounds read low 0.957 | locus YLR370C, strain arc18, active compounds read low 0.998 | locus YLR384C, strain iki3, active compounds read low 0.992 | locus YML120C, strain ndi1, active compounds read low 1.01 | locus YMR058W, strain fet3, active compounds read low 0.992 | locus YMR125W, strain sto1, active compounds read low 0.955 | locus YMR129W, active compounds read low 0.988 | locus YMR205C, strain PFK2, active compounds read low 0.967 | locus YMR231W, strain pep5, active compounds read low 0.995 | locus YNL071W, strain lat1, active compounds read low 0.995 | locus YNL183C, strain NPR1, active compounds read low 0.927 | locus YNL209W, strain ssb2, active compounds read low 1 | locus YNL248C, strain rpa49, active compounds read low 0.982 | locus YNL322C, strain KRE1 (second series), active compounds read low 0.991 | locus YNR049C, strain mso1, active compounds read low 0.998 | locus YOR001W, strain rrp6, active compounds read low 1 | locus YOR070C, strain gyp1, active compounds read low 0.995 | locus YOR080W, strain dia2, active compounds read low 0.99 | locus YOR083W, strain WHI5, active compounds read low 1.02 | locus YOR106W, strain vam3, active compounds read low 1.01 | locus YOR231W, strain MKK1, active compounds read low 0.969 | locus YOR265W, strain rbl2, active compounds read low 0.993 | locus YOR270C, strain vph1, active compounds read low 0.98 | locus YOR290C, strain snf2, active compounds read low 0.981 | locus YPL051W, strain arl3, active compounds read low 1.01 | locus YPL078C, strain atp4, active compounds read low 1.01 | locus YPL106C, strain sse1, active compounds read low 0.997 | locus YPL240C, strain hsp82, active compounds read low 0.987 | locus YPL256C, strain CLN2, active compounds read low 0.968
